# Data: PubChem BioAssay AID1220 (Sanford-Burnham Center for Chemical Genomics, 2008)
# The campaign covered roughly 190,000 compounds. About 1,300 (0.68%) were called active. Cut-off read from the data, not from the text of the source: active = inhibition above about 50%; inactive = the rest. This excerpt belongs to a sample that is enriched for actives.
# Molecular target: Mannose-6-phosphate isomerase (Homo sapiens) (UniProt P34949)
# Test: MPI inhibition at elevated mannose 6-phosphate – biochemical, fluorescence intensity, high mannose 6-phosphate, primary screen (AID 1220)
# Conditions: recombinant PMI enzyme, coupled fluorescence intensity; at 20 µM; stronger effect = higher value
# Sequence of Mannose-6-phosphate isomerase (Homo sapiens) (P34949 whole entry, looked up): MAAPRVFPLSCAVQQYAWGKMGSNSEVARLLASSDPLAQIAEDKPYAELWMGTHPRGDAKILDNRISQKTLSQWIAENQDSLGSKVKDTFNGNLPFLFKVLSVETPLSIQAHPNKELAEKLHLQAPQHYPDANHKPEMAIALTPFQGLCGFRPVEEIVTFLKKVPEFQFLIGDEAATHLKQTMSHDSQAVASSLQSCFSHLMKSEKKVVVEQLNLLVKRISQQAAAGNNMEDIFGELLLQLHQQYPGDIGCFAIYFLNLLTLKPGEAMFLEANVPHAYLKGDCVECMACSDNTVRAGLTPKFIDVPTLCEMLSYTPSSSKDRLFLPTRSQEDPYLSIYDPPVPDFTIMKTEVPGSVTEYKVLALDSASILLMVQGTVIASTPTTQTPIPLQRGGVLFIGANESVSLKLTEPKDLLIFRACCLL
row,SMILES,inhibition
1,CC(C)CC(C(=O)NC1CCCC1)N(Cc1ccc2c(c1)OCO2)C(=O)c1snc(C(N)=O)c1N (stereo not given),3.1% (inactive)
2,O=C1/C(=C/c2ccco2)Cc2ccccc21,16% (inactive)
3,CCOC(=O)c1c(-c2ccc(C)o2)csc1NC(=O)CN1CCCCC1,20.2% (inactive)
4,CN1C(=S)SC(N(O)C(=O)Nc2cccc3ccccc23)C1(C)C (stereo not given),62.9% (active)
5,COc1ccc(Oc2coc3cc(OC(=O)/C=C/c4ccccc4)ccc3c2=O)cc1,6.5% (inactive)
6,Cc1[nH]n(-c2ccccc2)c(=O)c1/C=N/NC(=O)COc1ccccc1[N+](=O)[O-],58.1% (active)
7,O=C(N/N=C/c1coc2ccccc2c1=O)c1cn(-c2ccccc2)nc1-c1ccc(F)cc1,-12.2% (inactive)
8,Cc1ccc(Nc2cc(C)nc3c(C)ccc([N+](=O)[O-])c23)cc1,10.2% (inactive)
9,O=C(Nc1ccc(N2CCOCC2)c2nonc12)C1CCCC1,44.8% (inactive)
10,COc1ccc([N+](=O)[O-])cc1NC(=O)CC(C)c1ccccc1 (stereo not given),14.4% (inactive)
11,COc1ccc(N2CCN(CC(=O)Nc3sccc3C#N)CC2)cc1,18.8% (inactive)
12,Cc1ccc(OCC(=O)c2cc(C)n(C)c2C)c([N+](=O)[O-])n1,42.3% (inactive)
13,C=CCSc1nnc(NC(=O)c2cn(CC)c3nc(C)ccc3c2=O)s1,-1.9% (inactive)
14,COc1cc(/C=C(/NC(=O)c2ccccc2)C(=O)Nc2ccccc2)c([N+](=O)[O-])cc1OC,27.2% (inactive)
15,CCC(=O)NC(/C=C/c1ccccc1)c1cc([N+](=O)[O-])c2cccnc2c1O (stereo not given),46.8% (inactive)
16,C=CCNC(=O)CN(c1ccccc1OCC)S(=O)(=O)c1ccc(C)cc1,9.1% (inactive)
17,CC(=O)Nc1ccc(NC2=C/C(=N/S(=O)(=O)c3cccs3)c3ccccc3C2=O)cc1,54.1% (active)
18,COc1c2ccoc2c(OC[C@@H](O)C(C)(C)OC)c2oc(=O)ccc12,9.3% (inactive)
19,O=C(O)CCNC(=O)/C(=C/C=C/c1ccccc1)NC(=O)c1ccccc1,-0.9% (inactive)
20,CNC(=S)Nc1cccc2[nH]ncc12,2.6% (inactive)
21,O=C(N=Nc1ccc(NOC(=O)c2ccccc2Br)cc1)c1ccccc1O,65.2% (active)
22,COc1cc(NCCC(=O)c2cccs2)c(OC)cc1Cl,51.4% (active)

row,SMILES,inhibition
1,O=C(NC(c1ccc(Cl)cc1)c1c(O)ccc2ccccc12)c1ccccc1 (stereo not given),27.6% (inactive)
2,Cc1ccc(/C=C2\SC(=S)N(C3CCS(=O)(=O)C3)C2=O)cc1 (stereo not given),-2.5% (inactive)
3,CC1=CC(C)(C)Nc2ccc(C)cc21,40.8% (inactive)
4,CCOc1cc2[nH]c(=O)n(CCCN3CCN(c4ccc(OC)cc4)CC3)c(=O)c2cc1OCC,21.4% (inactive)
5,CN1C(=S)N(c2ccccc2)C(=O)/C1=C/c1ccco1,-16.2% (inactive)
6,CC(NC(=O)COC(=O)Cc1ccccc1[N+](=O)[O-])c1ccccc1 (stereo not given),51.3% (active)
7,CCN(CC)C(=O)CSc1nc(O)c(Cc2ccccc2)c(=O)n1-c1ccccc1,-5.3% (inactive)
8,O=C(c1cnc2n(c1=O)CCS2)N(c1ccccc1)C1CCCCC1,-10.4% (inactive)
9,COCCN(CCOC)Cc1c(O)ccc2c3c(c(=O)oc12)CCC3,50.9% (active)
10,COCCn1c(C)cc(C(=O)COc2ccc(C)nc2[N+](=O)[O-])c1C,51.6% (active)
11,COc1ccc2c(c1)C(C1C(=O)CCCC1=O)c1ccccc1O2 (stereo not given),2.9% (inactive)
12,O=C(Oc1ccc(Cl)c2ccccc12)N1CCCCC1,-3.1% (inactive)
13,CC(=O)Oc1ccc2c(C)cc(=O)oc2c1,2% (inactive)
14,CC(C)Cc1nc(N2CCC(C(N)=O)CC2)c2nnn(Cc3ccccc3)c2n1,-15% (inactive)
15,O=C(NNC(=S)Nc1ccccc1)c1ccc2ncccc2c1,-9.6% (inactive)
16,Fc1ccc(C2=Nc3cccc4cccc(c34)N2)cc1,45.2% (inactive)
17,COc1cccc(CNC(=O)CCC2CCCN(C(=O)CCC(F)(F)F)C2)c1 (stereo not given),7.7% (inactive)
18,COc1ccc(N/C=C(\C(C)=O)c2ccc(OC)c(OC)c2)cc1OC,42.8% (inactive)
19,CN(C(=O)c1cccnc1)c1nnc(-c2ccccn2)s1,2% (inactive)
20,CCOc1ccccc1NS(=O)(=O)c1c(C)noc1C,54.2% (active)
21,COc1ccc(NC(=O)Nc2ccc(C(=O)N3CCOCC3)cc2)c(OC)c1,0.2% (inactive)
22,CC1(C)CC(=O)C2=C(C1)N(c1ccc(F)cc1)C(N)=C(C#N)C2c1cccs1 (stereo not given),28.6% (inactive)

row,SMILES,inhibition
1,COc1ccccc1N1CCN(C2=Nc3cccc4cccc2c34)CC1,27.3% (inactive)
2,Cc1cc(Nc2ccc(F)cc2Cl)n2ncnc2n1,16.6% (inactive)
3,COc1ccc(C2C(C#N)=C(N)Oc3cc(C)n(CCN4CCOCC4)c(=O)c32)cc1OC (stereo not given),-0.4% (inactive)
4,Cc1cc2c(cc(C(=O)OCC(=O)NCc3ccco3)n2C)s1,-6.2% (inactive)
5,COC(=O)N/N=C/c1cc(Br)ccc1O,13.6% (inactive)
6,CC(C)c1ccc(NC(=S)Nc2ccc3cn[nH]c3c2)cc1,46.1% (inactive)
7,CC(C)(C)NC(=S)Nc1cccc(C(F)(F)F)c1,2.1% (inactive)
8,CCN1C(=O)/C(=C2/C=CC=CN2C)SC1=S,9.3% (inactive)
9,Cc1cccc(N2CCN(C(=O)c3ccccn3)CC2C)c1 (stereo not given),9.3% (inactive)
10,N#C/C(=C\c1ccncc1)C(N)=O,17.1% (inactive)
11,N#Cc1cc(Cl)c(N2CCOCC2)cc1C#N,-7.2% (inactive)
12,Cc1cc(N2CCN(C)CC2)nc2ccc(NC(=S)N3CCCCC3)cc12,53.5% (active)
13,CN(C)c1ccc(/C=N/Nc2cc(N3CCOCC3)nc(N3CCOCC3)n2)cc1,60.4% (active)
14,Cc1cc(C)c2ccc(C)[n+]([O-])c2c1O,-26.8% (inactive)
15,CN(C)N1C(N)=C(C#N)C(c2ccsc2)C2=C1CCCC2=O (stereo not given),61% (active)
16,COc1cc(C2C(C#N)=C(C)NC(C)=C2C#N)cc(OC)c1OC,2% (inactive)
17,CC(C)NC(=O)c1ccccc1NC(=O)Cc1ccc(Cl)cc1,-7.2% (inactive)
18,O=C(Nc1cccc(NC(=O)c2cccnc2)c1)c1cccnc1,7.6% (inactive)
19,CC(=O)NCC(=O)OCC(=O)Nc1ccc(C(C)=O)cc1,-8.8% (inactive)
20,Brc1ccc(-c2nc(-c3ccccn3)no2)o1,-1.3% (inactive)
21,NC(=S)Nc1cccc2cc3ccccc3cc12,-9% (inactive)
